H9c2 TAG inh: triacylglycerol accumulation inhibition; H9c2 cells, Nile Red lipid (TAG) fluorescence; cells loaded with 200 µM oleic acid; inhibition, % at 12.5 µM; actives 0.66% (n = 230,000);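 active = pattern-corrected inhibition of lipid staining of at least 50% with the nuclear-stain viability signal not falling by more than 50%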;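 also: 0% = DMSO wells and 100% = triacsin C control wells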
MIN6 prolif-1: MIN6 beta-cell proliferation induction. MIN6 cells proliferation, ATPlite luminescence, 48 h; cells starved in 0.2% serum; 100% = growth in 10% serum. actives 0.29% (n = 330,000). AID 2380. proliferation, % at 10 µM;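 active = compounds whose signal lies at least 3.5 SD above the mean of all wells on their plate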;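 also: 0% = DMSO-treated cells in low-serum medium and 100% = 10% serum control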
Cardio protect: myocardial damage modulation in H9c2 cells; H9c2 cardiomyocytes, H2O2 injury protection, ATPLite, 2 h; protection from H2O2 cell death, % at 20 µM; actives 0.63% (n = 360,000);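 active = compounds giving at least 50% protection of heart cells from peroxide-induced death in the single-dose screen, raw or plate-pattern-corrected value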;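 also: 0% = DMSO wells with peroxide and 100% = DMSO wells without peroxide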
FAS-TE inh: inhibitors of human fatty acid synthase thioesterase domain. recombinant FAS-TE, OMFH fluorogenic substrate, fluorescence endpoint. P49327. inhibition, % at 15 µM. actives 0.67% (n = 360,000);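 active = compounds whose normalised, plate-corrected inhibition of enzyme fluorescence in the single-dose primary screen is 50% or more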;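 also: 0% = DMSO with enzyme and 100% = substrate without enzyme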
aDG glyco act: increases alpha dystroglycan glycosylation. actives 0.22% (n = 360,000). Pro5-aDG cells, alpha-DG glycosylation AlphaScreen (IIH6); 0% Pro5, 100% B10-LARGE cell signal. AID 624168. activation, % at 10 µM;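 active = activation of at least 8% versus controls, or a plate z-score of at least 8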;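 also: Pro5 are CHO cells carrying HIG-tagged alpha-DG that lacks glycosylation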
m-calpain inh: calpain II (pig) inhibition; actives 0.37% (n = 220,000); purified calpain II, fluorogenic peptide substrate, 30 min; inhibition, % at 16 µM;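 active = inhibition above about 50%, limit read from the data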
MIN6 prolif-2: confirmation of inducers of beta-cell replication in MIN6 cells; shares compounds with MIN6 prolif-1; MIN6 beta-cell proliferation, ATPlite luminescence, 48 h; cells kept in 0.2% serum; scaled between 0.2% and 10% serum; proliferation increase, % at 50 µM; 920 tested, under 10 active;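 active = proliferation increase above 40% at any of the four tested concentrations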
* hit, by the source's call; i = inactive; x = no result shown. Rows were chosen to be rich in hits. Some 2.3% of all compounds tested hit in one or more screens of this group.

SMILES	H9c2 TAG inh	MIN6 prolif-1	Cardio protect	FAS-TE inh	aDG glyco act	m-calpain inh	MIN6 prolif-2
COc1cccc(OC)c1C(=O)OCC(=O)NCC(C)C	9.1	-0.6	7.2	-6.5	-0.1	16.1	x
CC(C)=CC/C=C1\CCC(C(=O)O)C(C(=O)O)C1 (centres undefined)	x	5.5*	37.3	-6.5	0.1	-2.6	-2.0
COc1ccc(C)cc1S(=O)(=O)NCc1ccccn1	1.5	x	-2.4	-3.2	0.0	x	x
Cc1ccc(C2=NNC(C(O)C(O)C(O)CO)S2)cc1 (centres undefined)	-3.7	5.8*	-2.6	-0.4	0.1	18.4	0.5
CN(C)c1ccc(C(=S)N2CCOCC2)cc1	-4.8	9.0*	9.6	-8.1	-0.3	26.1	-0.2
Cc1cc(C(=O)CSc2nnc(-c3ccccc3)n2-c2ccccc2)c(C)n1-c1ncn[nH]1	0.1	6.9*	-0.6	-149.2	-0.1	-427.0	-4.2
NC(=O)c1cc(S(=O)(=O)NCCc2ccc(S(N)(=O)=O)cc2)cs1	x	5.5*	-2.2	-3.6	-0.2	x	-0.3
COc1cc(-c2nc(-c3ccc(NC(=O)c4ccc(Br)o4)cc3)no2)cc(OC)c1OC	50.7*	-4.7	42.6	24.1	-0.1	-242.2	x
CCOC(=O)c1sc(NC(NC(=O)c2ccco2)(C(=O)OC)C(F)(F)F)nc1C (centres undefined)	13.3	7.6*	-0.7	1.7	-0.1	36.1	-2.0
Cc1ccc(-c2n[nH]c(=O)c3ccccc23)c(C)c1	-21.3	-3.3	-4.8	-4.2	0.0	x	x
O=C(Oc1ccc[nH]c1=O)c1ccccc1	-6.3	x	6.0	-4.8	-0.1	x	x
CCOCCCNc1nc(=S)[nH]c2cc(OC)c(OC)cc12	-1.7	7.2*	4.9	-5.2	0.1	-4.9	-0.3
COc1ccc(-c2oc3ccccc3c(=O)c2OC(C)=O)cc1	6.1	-6.2	45.7	9.0	-0.4	i	x
CN(C)c1cccc(C(=O)NCc2ccc3c(c2)OCO3)c1	x	-1.1	3.1	-2.9	-0.1	x	x
CCNC(=S)NNC(=O)c1cc(-c2cccc(OCC)c2)nc2ccccc12	x	2.9	-12.9	6.3	-0.3	17.4	x
CCNC(=O)COC(=O)c1ccc(S(=O)(=O)N2CCCCCC2)cc1	-7.3	5.4*	2.2	-4.6	-0.1	-8.2	0.4
CCCc1cc(=O)[nH]c(SCC(=O)c2ccc3c(c2)OCCO3)n1	x	0.0*	-0.2	3.3	-0.3	13.5	-6.2
Cc1sc(NC(=O)CN2CCCC2)nc1-c1ccc2c(c1)CCN2C(=O)c1cccc(F)c1	x	-4.7	-2.9	10.3	2.7*	x	x
CO/N=C(/c1nonc1N)N1CCN(c2ccc([N+](=O)[O-])cc2)CC1	x	10.8*	-10.3	5.3	0.3	7.8	2.4
COc1cc(C(=O)N/C(=C\c2cn(S(=O)(=O)N(C)C)c3ccccc23)C(=O)NCCCO)cc(OC)c1OC	2.5	8.6*	-5.3	-6.1	0.2	11.5	-2.6
Cc1cc(=O)oc2cc(O)cc(OCc3ccccc3)c12	-4.1	x	-10.2	7.5	0.1	x	x
Cc1cc(C(=O)OCc2nc3ccccc3s2)c(C)o1	-18.9	8.7*	6.9	13.1	-0.1	-8.0	-3.7
CCc1ccc(NC(=O)C2=CC=CN3CCS(=O)(=O)N=C23)cc1	13.0	10.8*	1.0	-6.2	0.0	x	-4.0
Cc1ccc(C)c(N=Nc2ccc(O)c3ncccc23)c1	108.3*	-5.4	14.5	12.2	-0.7	-40.1	x
CCc1ccccc1N(C(=O)c1snc(C(N)=O)c1N)C(C(=O)NCC1CCCO1)c1ccc(N(C)C)cc1 (centres undefined)	x	8.7*	3.5	0.1	-0.3	x	-0.6
SMILES	H9c2 TAG inh	MIN6 prolif-1	Cardio protect	FAS-TE inh	aDG glyco act	m-calpain inh	MIN6 prolif-2
CCCCCCCCN1C(=O)[C@H](CC(=O)N2CCOCC2)C[C@@]2(C(=O)OC)CC(C)(C)CC=C12	x	x	x	x	0.4	x	x
CS(=O)(=O)N1CCCC(C(=O)NCCN2CCC(Cc3ccccc3)CC2)C1 (centres undefined)	x	5.4*	-2.7	-6.9	0.0	-41.8	-4.8
COC(=O)c1c(C)[nH]c(O)c1C=Nc1ccc(C(C)C)cc1	-11.0	-4.1	11.9	2.2	0.0	22.6	x
COc1ccc(NC(=O)Cn2cc(C(=O)c3ccco3)c3ccccc32)cc1	-18.0	-0.1	-5.8	12.1	0.1	3.6	x
COc1ccc(S(=O)(=O)N2CCN(C(=O)Cc3cccs3)CC2)cc1	x	-1.0	5.7	-8.0	-0.4	23.6	x
CN(Cc1cccs1)C(=O)COc1cccc2c1OC(C)(C)C2	-16.2	9.9*	1.5	-3.7	0.0	x	-1.0
Cc1oc2c(CN3CCCC3)c(O)ccc2c(=O)c1-c1ccc(Br)cc1	x	-1.9	6.6	-4.3	-0.1	x	x
O=C(NNC1=NCCC1)c1cccc(Br)c1	6.6	9.7*	-3.7	-21.1	0.1	-29.2	4.5
CC(=O)c1c(C)oc2ccc(N(C(=O)c3ccncc3)S(=O)(=O)c3ccccc3)cc12	-24.7	-4.9	25.1	9.9	0.5	4.5	x
COC(=O)c1ccc(OC(=O)c2ccccn2)cc1	-10.7	6.5*	7.9	-7.3	-0.2	-55.1	0.3
Cc1cnc(C(=O)OCC(=O)N(Cc2ccccc2)C(C)(C)C)cn1	-2.0	1.0	3.5	-4.9	-0.1	x	x
O=C(NN=Cc1ccc2c(c1)CCN2)c1cccs1	0.8	x	-9.6	6.8	0.3	x	x
Cc1ccc(NC(=O)CSc2ccc(-c3ccccn3)nn2)cc1F	-0.7	-6.2	45.9	-2.9	0.1	x	x
COc1ccc2c(c1OC)C(=O)N1c3ccccc3C(=O)N(c3ccc(F)cc3)C21 (centres undefined)	x	5.0	39.7	1.1	-0.2	-75.5	x
Cc1cc(C)c(S(=O)(=O)Nc2ccc(N(C)C)cc2)c(C)c1-n1cnnn1	x	0.0	0.5	14.4	-0.2	x	x
Cc1[nH]n2c(=O)c3c(nc2c1-c1ccccc1)CCC3	5.3	-2.9	4.0	-6.1	0.0	-2.4	x
CN(C)CCCNC(=O)C(=O)Nc1ccc2c(c1)N(S(=O)(=O)c1cccs1)CCC2	19.4	1.1	7.7	-6.1	0.2	x	x
O=C(CN1CCN(C(=O)CNC(=O)c2ccc(N3CCCC3=O)cc2)CC1)Nc1ccccc1Cl	8.5	-2.2	7.9	-13.0	-0.2	x	x
Cc1nc(N2CCOCC2)nc(N2CCCCC2C)c1[N+](=O)[O-] (centres undefined)	10.8	8.1*	0.4	8.1	-0.1	15.6	-5.4
CCC(C(=O)Nc1cc(C)nn1-c1nc(C)cc(C)n1)c1ccccc1 (centres undefined)	-18.4	6.1*	-0.8	0.4	0.7	-5.1	-6.3
Cc1ccc(CNC(=O)c2nnn(CC(=O)Nc3cccc(C)c3C)c2N)cc1	x	-2.8	-2.0	-5.6	-0.2	x	x
COc1ccc(N(CC(=O)NCCc2ccccc2)C(=O)c2csnn2)cc1OC	x	6.2*	-0.5	-4.2	-0.1	x	0.5
CN(C)S(=O)(=O)c1cccc(C(=O)NCC(C)(C)CNC(=O)c2cccc(S(=O)(=O)N(C)C)c2)c1	x	-0.1	1.2	-2.6	0.0	x	x

Compound activity (PubChem)
